The values that follow come from PubChem BioAssay AID1117359 (Southern Research Institute, 2015).

Out of some 1,500 compounds screened, about 460 (31%) were called active. A selection follows. Results with a measured potency or affinity are listed apart. A number with no mark means an inactive call.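 How the source made its calls: active means viability at or below 80% at any tested concentration, marking the compound as toxic; inactive means the rest.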

The assay can be described thus: THP-1 cell cytotoxicity, dose response, cytotoxicity control for Vif-APOBEC3G degradation inhibitor project, THP-1 cells (AID 1117359). To be noted: THP-1 viability, CellTiter-Glo luminescence, 72 h; series mostly up to 40 µM; viability: at the top concentration.
Regarding `CCOC(=O)C1(C)NC(c2ccco2)C2C(=O)N(CC)C(=O)C21` (configuration not stated), the “viability” value is 110%.
Regarding `O=C1CC(c2ccco2)CC(O)=C1C=NCC1CCNCC1` (configuration not stated), the “viability” value was 84%.
As to `Cc1cccc(/C=C(\C(=O)O)c2ccc(S(=O)(=O)N3CCCC3)s2)c1`, the “viability” value was 85.2%.
On to `O=C(C1CCN(S(=O)(=O)N2CCC3(CC2)OCCO3)CC1)N1CCOCC1`, for which the “viability” value was 94.2%.
Still for that read-out and setting: for `COc1ccccc1NCCC(=O)OCC(=O)NCc1ccco1` the value was 108%; for `CCOC(=O)c1ccc(NC(=O)CSCc2ccco2)cc1`, 98.2%; for `Cc1ccc(NC(=O)CNC(=O)COc2ccccc2)nc1`, 103%.
In the case of `COc1cccc(C(=O)N2CCN(Cc3nc(CC4CC4)no3)CC2)c1`, the “viability” value was 102%.
As for `CCCCC(O)(CCCC)C(=O)N/N=C(\C)c1ccc(Cl)cc1`, the “viability” value was 95.1%.
On the same count and under the same terms, in the case of `NC(=O)c1ccc(N2CCN(c3ccc(O)cc3)CC2)c([N+](=O)[O-])c1` it was 92%.
In the case of `CCC(=O)Nc1ccc(S(=O)(=O)NC[C@H]2O[C@@H](n3cc(C)c(=O)[nH]c3=O)C[C@@H]2O)cc1`, the “viability” value was 92.5%.
On to `C=C(C)C1CC=C(C)/C(=N\NC(=O)CCC(=O)Nc2ccc(C)c(C)c2)C1` (configuration not stated), for which the “viability” value was 87.5%.
`c1coc(CNc2nc(-c3cccs3)cs2)c1`: the “viability” value is 91.9%.
`O=C(Nc1cc(Cl)cc(Cl)c1)c1coc(=O)c(Br)c1`: the “viability” value was 105%.
Turning to `C[c-]1[c-](C)[c-](C)[c-](C)[c-]1C.[Fe].c1cc2nccc(N3CCCC3)[c-]2c1` (configuration not stated), the “viability” value is 83.7%.
The same measure, in the same setting: for `CCn1c(SC(C)C)nnc1-c1cc(-c2ccccc2)sc1N` the value was 92.6%.
Take `COc1ccc(C(=O)O)cc1S(=O)(=O)N1CCCc2ccccc21`: the “viability” value is 84.4%.
On the same count and under the same terms, for `COCCn1c(SCC(=O)Nc2ccccc2F)nc2c([nH]c3ccccc32)c1=O` the value was 102%; for `CC1=C(C#N)C(=O)N(C2CCS(=O)(=O)C2)C(=O)/C1=C\c1ccc(C)o1` (configuration not stated), 101%.
`S=c1[nH]nc(COc2ccc(Cl)cc2)n1Cc1ccccc1`: the “viability” value is 83.4%.
Same read-out and setting: for `CCCC(=O)NC(C)C(c1cccs1)N1CCN(C)CC1` (configuration not stated) the value was 117%; for `CCOc1ccccc1N1C(=O)CC(Nc2ccc(N3CCOCC3)cc2)C1=O` (configuration not stated), 91.4%; for `CN(C(=O)COc1ncnc2sccc12)c1ccccc1`, 107%.
`O=C(C1CCC(CNc2c(N3CCCCC3)c(=O)c2=O)CC1)N1CCN(C2CCCCC2)CC1` (configuration not stated): the “viability” value is 105%.
In the case of `CC(=O)N1CCN(c2ccc(NCc3ccccc3)cc2)CC1`, the “viability” value is 90%.
As to `Cc1sc2nc(C)n(/N=C/c3ccccc3O)c(=O)c2c1C`, the “viability” value was 105%.
For the compound `COc1cc2c(cc1N)-c1ccc(N)cc1C2`, the “viability” value was 84%.
In the case of `C=C(C)C(=O)Nc1cccc(C2=NOC3(C2)C[C@@H](C(N)=O)N(C(=O)c2cc([N+](=O)[O-])cc([N+](=O)[O-])c2)C3)c1` (some centres not stated), the “viability” value is 91.8%.
Still for that read-out and setting: for `O=C(O)c1cc(Nc2cc(Cl)c3nonc3c2[N+](=O)[O-])ccc1O` the value was 107%; for `Cc1ccc(S(=O)(=O)Cn2nnnc2C(CC(C)C)N2CCN(C)CC2)cc1` (configuration not stated), 81.4%.
As for `Cc1cc(C)cc(NCCC#N)c1`, the “viability” value is 88.6%.
For the compound `CCOC(=O)C1=C(O)/C(=C\c2ccc(CNC(=O)C(=O)Nc3ccccc3)o2)N=C1C`, the “viability” value is 80.2%.
With `CCCOC(=O)Nc1sc2c(c1C(=O)OCC)CCC2`, the “viability” value is 82.4%.
On the same count and under the same terms, for `Cc1c(C(=O)O)cccc1-n1c(C)cc(/C=N/Nc2ccc([N+](=O)[O-])cn2)c1C` the value was 110%; for `CCOC(=O)CSc1nncc2ccc(OC)c(OC)c12`, 98.2%.
As to `CC(NC(=O)Nc1ccc(O)cc1)(C(F)(F)F)C(F)(F)F`, the “viability” value is 99.2%.
Consider `N#Cc1c(-c2ccccc2)nc2n1CCS2`, for which the “viability” value is 82.6%.
For the compound `Nc1ccc(-c2nc3cc(N)ccc3n2CCO)cc1`, the “viability” value is 104%.
Turning to `CC(=O)Nc1ccc(C(=O)Nc2cccc(-c3cnc4ccccc4n3)c2)cc1`, the “viability” value was 81.6%.
Same read-out and setting: in the case of `CC1=CC(C)(C)n2c(O)c(N=NC(N)=S)c3c(C)c(C)cc1c32` it was 91.2%.
On the same count and under the same terms, in the case of `COC(=O)CCC(=O)OC1(C)C(=O)C2=CN(CCCOC(C)C)C(c3ccc(OC)cc3)=CC2=C(Br)C1=O` (configuration not stated) it was 96.9%; in that of `O=C(O)C1Nc2ccc(Br)cc2C2C=CCC12` (configuration not stated), 109%; in that of `C/C(=N\Nc1ccc2nncn2n1)c1ccc(Br)s1`, 92.1%.
`CC(=O)Nc1ccc(/C=N/Nc2ccc(C(=O)c3c(C)cc4ccccn34)cc2[N+](=O)[O-])cc1`: the “viability” value was 102%.
As for `O=C1CC(Nc2ccc(N3CCOCC3)cc2)C(=O)N1c1cccc(C(F)(F)F)c1` (configuration not stated), the “viability” value was 101%.
Take `O=C(O)c1ccc(-n2cccc2/C=N\NC(=O)c2cc3cc(Br)ccc3o2)cc1`: the “viability” value is 102%.
On to `CCOC(=O)C1CCN(C(=O)Nc2ccc3nc(-c4ccco4)c(-c4ccco4)nc3c2)CC1`, for which the compound was called inactive.
On to `O=C(O)Cn1c(=O)c2c(c3ccccc31)CCC2`, for which the “viability” value was 81.8%.
In the case of `O=C(O)c1cccc(-n2cccc2/C=C/[N+](=O)[O-])c1`, the “viability” value was 107%.
For the compound `Cc1cccc(NC(=S)NC(=O)/C=C/c2ccco2)c1`, the “viability” value was 94.8%.
Consider `CC(=O)c1ccc(S(=O)(=O)Nc2cccc(-c3ccc(N4CCOCC4)nn3)c2)cc1`, for which the “viability” value was 81.9%.
Consider `CCCCOC(=O)CCCN1C(=O)/C(=C2\SC(=S)N(CCCC(=O)OCCCC)C2=O)SC1=S`, for which the “viability” value is 91.9%.
Consider `Nc1ncnc2c1cnn2C1CCCCC1`, for which the “viability” value was 96.9%.
As for `Cc1ccc(Nc2ccc(N)cc2S(=O)(=O)O)cc1`, the compound was classed as inactive.
In the case of `CCOCCCNC(=O)C1CCN(S(=O)(=O)CC)CC1`, the “viability” value was 111%.
Regarding `CCOC(=O)N1CCC(NC(=O)c2ccc(OC)c(CN3CC(=O)N4CCCC4C3=O)c2)CC1` (configuration not stated), the “viability” value was 114%.
In the case of `C=CCN1C(=O)/C(=C\c2ccco2)C(C(=O)OC)=C1C`, the “viability” value was 104%.
With `O=C(O)c1ccc(S(=O)(=O)c2ccc([N+](=O)[O-])cc2[N+](=O)[O-])cc1`, the “viability” value is 97.5%.
For `O=[N+]([O-])c1ccccc1S(=O)(=O)NC1CCCC1`, the “viability” value was 104%.
In the case of `CCNC(=O)C1CC(=O)N(Cc2ccc(F)cc2)C(=Nc2ccc(OC)cc2)S1` (configuration not stated), the “viability” value was 87.7%.
Regarding `CCOC(=O)C1CC(CN2C(=O)c3ccccc3C2=O)OC1=O` (configuration not stated), the “viability” value is 93.9%.
Consider `CC1CCCCC1NC(=S)Nc1cccc(S(=O)(=O)N(C)C)c1` (configuration not stated), for which the “viability” value was 100%.
As to `O=C1N(Cc2cccnc2)C[C@@H]2C[C@@H](c3ccc4nsnc4c3)N3CCC[C@@]123`, the “viability” value was 103%.
Same read-out and setting: in the case of `Cc1cc(NC(=O)Cc2cccs2)no1` it was 93.5%.
For the compound `CN1CCN(NC(=O)c2ccc(S(=O)(=O)N3CC4(C)CC3CC(C)(C)C4)cc2)CC1` (configuration not stated), the “viability” value was 84.6%.
The same measure, in the same setting: for `CCC(C)n1c(-c2cccc(S(=O)(=O)N3CCOCC3)c2)n[nH]c1=S` (configuration not stated) the value was 84.1%.
In the case of `Cc1cc(NC(=O)Cn2cnc3c(nnn3-c3cccc(F)c3)c2=O)no1`, the “viability” value was 108%.
Same read-out and setting: in the case of `Oc1c(CN2CCOCC2)cc(CN2CCOCC2)c(O)c1O` it was 94%.
For `COc1ccccc1NS(=O)(=O)c1cc(C(=O)NCCN2CCOCC2)ccc1Cl`, the “viability” value was 84.2%.
The same measure, in the same setting: for `CCOc1ccc(-n2c(SCC(N)=O)nnc2-c2cccnc2)cc1` the value was 99.5%.
Regarding `CN(Cc1cccs1)C(=O)Cn1cnc2ccccc2c1=O`, the “viability” value was 84.5%.
On to `O=C1CC(NCc2ccco2)C(=O)N1CCc1ccccc1` (configuration not stated), for which the “viability” value was 113%.
With `O=C(NCCc1ccccc1)c1ccc2nc(-c3ccco3)c(-c3ccco3)nc2c1`, the “viability” value was 86.9%.
For `Cc1c(F)cccc1NC(=O)CCCCCC1NC(=O)NC1C` (configuration not stated), the “viability” value was 89.3%.
Take `CCN1C[C@@H]2[C@@H]3C(=O)N(Cc4ccccc4)C(=O)[C@@H]3[C@](C)(C(=O)OC)N2C1=NC1CCCCC1`: the “viability” value is 99.2%.
As to `CO[C@H]1C=CO[C@@]2(C)Oc3c(C)c(O)c4c(O)c(c(C=NN5CCN(C)CC5)c(O)c4c3C2=O)NC(=O)C(C)=CC=C[C@H](C)[C@H](O)[C@@H](C)[C@@H](O)[C@@H](C)[C@H](OC(C)=O)[C@@H]1C`, the “viability” value was 86.4%.
As to `CSc1ccc(CN(C)CC(=O)NC(=O)NCCC2=CCCCC2)cc1`, the “viability” value is 88.9%.
Take `CC1(OC(=O)C2CCCC2)C(=O)C=C2C=C(c3ccsc3)OC=C2C1=O` (configuration not stated): the “viability” value was 107%.
Same read-out and setting: for `CC1(CCl)N([O-])C2=C(CCCC2)[N+]1=O` (configuration not stated) the value was 99.6%; for `O=C(NN=C1CCCCCC1)c1cccnc1`, 82.5%.
In the case of `O=C(N/N=C/c1cccnc1)c1cc(O)c(O)c(O)c1`, the “viability” value was 98.4%.
For `Cc1cc(C)n(CC(=O)NNC(=O)c2ccc(NC(=O)CC#N)cc2)n1`, the “viability” value was 111%.
For `CN(C)c1ccc(N/C=C/C(=O)c2ccco2)cc1`, the “viability” value was 82.4%.
`Nc1cc(N)nc(SCc2cc([N+](=O)[O-])cc3c2OCOC3)n1`: the “viability” value is 102%.
Consider `Cc1ccc(N/N=C/c2c(C)c(C#N)c(=O)n(C)c2O)cc1C`, for which the “viability” value is 109%.
`Cn1ccnc1Sc1ccc(/C=N/NC(=O)c2ccccc2O)cc1[N+](=O)[O-]`: the “viability” value is 109%.
Take `O=S(=O)(c1ccc(NC(=S)N/N=C/c2ccc(O)c(O)c2)cc1)N1CCOCC1`: the “viability” value is 87.7%.
For the compound `O=C1C(=Cc2ccco2)CCCC1=Cc1ccco1`, the “viability” value is 82.8%.
Regarding `O=C(COC(=O)COc1ccc(Cl)cc1Cl)NC1CCCCCC1`, the “viability” value is 98.7%.
Turning to `CN1CCN(C(=O)/C(=C/c2ccc(F)cc2)NC(=O)c2ccccc2)CC1`, the “viability” value was 91.1%.
Regarding `O=C(Cc1c(F)cccc1Cl)NNC(=O)c1ccccc1Cl`, the “viability” value was 95.7%.
With `COc1ccc2nc(-c3ccccc3)cc(C(=O)OCC(=O)N3CC(C)OC(C)C3)c2c1` (configuration not stated), the “viability” value was 86.4%.
The same measure, in the same setting: for `O=C(c1coc(=O)c(Br)c1)N1CCCc2ccccc21` the value was 91.1%; for `CCCCN(C(=O)c1ccccc1OCc1ccc(F)cc1)c1c(N)n(CC(C)C)c(=O)[nH]c1=O`, 84.6%; for `COc1ccc(S(N)(=O)=O)cc1C(=O)OCC(=O)NC(C)(C#N)C1CC1` (configuration not stated), 106%.
For `CCc1ccc(N2C(=O)Cc3c2nc(N)c(C#N)c3N)cc1`, the “viability” value is 89.4%.
As to `COC(=O)c1ccccc1NC(=O)c1noc2c1CCC2`, the “viability” value was 92.8%.
The same measure, in the same setting: in the case of `O=C(CN1CCN(S(=O)(=O)c2ccc(F)cc2)CC1)c1ccc(O)c(O)c1` it was 111%; in that of `CC(C)(C)c1ccc(S(=O)(=O)N2CCCCC2)cc1`, 82.3%.
Consider `O=C(CCS(=O)(=O)c1ccc(Br)cc1)N1CCN(c2ccc(F)cc2)CC1`, for which the “viability” value is 90.7%.
As to `CC(=O)Nc1ccc(NC(=O)C(C)OC(=O)CC23CC4CC(CC(Br)(C4)C2)C3)cc1` (configuration not stated), the “viability” value is 94.2%.
The same measure, in the same setting: for `CC(=O)OC1OCCOC1NC(=S)Nc1ccc(C)cc1` (configuration not stated) the value was 85.9%; for `CC(C)(C)NCCCCOc1ccc(F)cc1`, 103%; for `COC/C=C/C1=CC2=CC(=O)C(C)(OC(=O)c3ccco3)C(=O)C2=CO1` (configuration not stated), 83.5%.
For the compound `COc1ccc2nc(NNC(=O)c3cc(=O)c4ccccc4o3)sc2c1`, the “viability” value is 87%.
Take `O=c1c(N=Nc2ccc(O)cc2)c(-c2ccccc2)[nH]n1-c1ccc([N+](=O)[O-])cc1`: the “viability” value is 86%.
With `O=C(c1cc2ccccc2o1)N1CC=C(c2ccccc2)CC1`, the “viability” value was 81.2%.
